Consider 40 compounds from PubChem BioAssay (NCI).

Each structure is given as a SMILES string. Compounds without any hit were thinned out: in the full panel of roughly 83,000, 20% have a hit.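 Testing used 96-well plates and a 48-hour single-concentration exposure. Example: -40 means 40% of the starting cells died.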 Values without a mark were called inactive. Activity calls are given as the source filed them.

This test relates to HOP-62 NSCLC. Nature of the test: NCI-60 one-dose screen, 48 h (100 = growth as untreated, 0 = no growth, -100 = all killed). As to conditions: 10 µM unless noted. The method, then: Growth inhibition of the HOP-62 human Non-Small Cell Lung tumor cell line is measured as a screen for anti-cancer activity. Cells are grown in 96 well plates and exposed to the test compound for 48 hours. Compounds are tested at a single concentration, which is 10^-5 M for most compounds. The reported endpoint is percent growth (GI% or GIPRCNT), where numbers from 0 - 100% represent growth inhibition, and numbers from -100% - 0 represent cell death. For example, a value of 40 represents 60% growth inhibition. A value of 0 means no net growth occurred over the course of the experiment. A value of -40 indicates 40% of cells at the beginning of the experiment died by the end of the experiment. A value of -100 means all cells are dead at the end of the experiment.
NCI-60 Human Tumor Cell Lines Screen was performed using the standard one-dose NCI protocol, which is described in more detail at https://dtp.cancer.gov/discovery_development/nci-60/default.htm.
Compounds with GIPRCNT values below 10 were considered active. Activity score was based on GIPRCNT using the following formula: […]
Score is 0 for GIPRCNT values of 100 or above, 50 for GIPRCNT values of 0, and 100 for GIPRCNT values of -100.
Regarding `C=C1CC2(OC1=O)C(=O)Nc1ccccc12` (stereo not given), the growth is 108%.

Turning to `CCC(=O)Oc1ccc(/C(=C(\C)c2ccccc2)c2ccc(OCCN(CC)CC)cc2)cc1`, the growth was 95.3%.

As for `COc1cc(OC)c(/C=C/c2cc[n+](C)c3ccccc23)c(OC)c1`, the growth was 17.1%.

Regarding `CCN(CC)CCC(=O)c1ccc(OC)c2ccccc12`, the growth was 83.4%.

With `O=c1ccc2cc3ccccc3cc2[nH]1`, the growth is 95.4%.

With `COc1cc(C#N)cc(OC)c1OCCN(CCOc1c(OC)cc(C#N)cc1OC)S(=O)(=O)c1ccc(C)cc1`, the growth was 100%.

Take `Cc1ccc(Nc2nc(N)nc(Nc3ccc4ccccc4c3)n2)cc1`: the growth is 47%.

In the case of `Cc1noc(C)c1-c1cc(O)cc(C(O)c2ccccc2)c1` (stereo not given), the growth was 47.2%.

Regarding `CC(=O)C1=C(O)C=C2Oc3c(C(=O)/C=C/c4ccccc4)c(O)c(C)c(O)c3[C@]2(C)C1=O`, the growth is 37.3%.

In the case of `c1ccc2c(Nc3cccc4ccccc34)cccc2c1`, the growth was 56.3%.

Turning to `Nc1nc(SCc2ccccc2)c2ncn(C3CCCC3)c2n1`, the growth was 107%.

For `CCCCCCCCSC1=CC(=O)C(OC)=C(OC)C1=O`, the growth is 91.3%.

In the case of `CC(C)(C)c1nn(-c2ccccc2)c2c1CC1(CN2Cc2ccc3c(c2)OCO3)C(=O)c2ccccc2C1=O`, the growth was 97.3%.

For `CSc1nc(NCCO)c(C#N)c(-c2cccc(N)c2)n1`, the growth is 83.7%.

For `O=C1CC(c2nc3ccccc3[nH]2)CN1C1CCCCC1` (stereo not given), the growth is 94.9%.

With `NS(=O)(=O)c1ccc(-n2ncc3c(=O)[nH]c(CN4CCN(c5cc6c(cc5F)c(=O)c(C(=O)O)cn6C5CC5)CC4)nc32)cc1`, the growth is 113%.

Take `O=C(Nc1cccc2[nH]c(C(F)(F)F)nc12)c1ccc(Br)cc1F`: the growth is 45.3%.

Consider `O=C1/C(=C/c2ccc(Cl)cc2Cl)CN(S(=O)(=O)c2ccccc2)C/C1=C\c1ccc(Cl)cc1Cl`, for which the growth was -2.25% (active).

Consider `O=C(O)C(O)C(O)C(=O)O.[NH-]C1CCCCC1[NH-].[Pt+2]` (stereo not given), for which the growth was 98.8%.

As to `CCCCCCCCCC(=O)Oc1ccc(/C(=C(/C)c2ccccc2)c2ccc(OCCN3CCCC3)cc2)cc1`, the growth was -1.82% (active).

Turning to `CCCC(=O)Oc1ccc(/C(=C(/CC)Cc2ccccc2)c2ccc(OCCN3CCCC3)cc2)cc1`, the growth was 82.8%.

Consider `C=C(CN1CCN(c2cccc(C(F)(F)F)n2)CC1)c1ccc(C(=O)Nc2ccccc2N)cc1`, for which the growth was 20.6%.

Consider `COc1cc(/C=N\NC(=O)CN2CCN(c3cc4c(cc3F)c(=O)c(C(=O)N/N=C/c3ccc(O)c(OC)c3)cn4C3CC3)CC2)ccc1O`, for which the growth is 73.1%.

As to `CC(=O)OCC1OC(OC2=C(CC=C(Cl)Cl)C(=O)c3ccccc3C2=O)C(OC(C)=O)C(OC(C)=O)C1OC(C)=O` (stereo not given), the growth is 92.7%.

As to `COc1cc(C2CC(=O)Nc3c2c(C)nn3-c2nc3ccccc3[nH]2)cc(OC)c1OC` (stereo not given), the growth is 104%.

Consider `Oc1ccccc1/C=N/Nc1ccc2ccccc2n1`, for which the growth is 57.3%.

`COc1ccc(S(=O)(=O)NCCNc2nccc(-c3c(-c4cccc(N)c4)nc4sccn34)n2)cc1`: the growth is 110%.

`O=c1cc(-c2ccccc2)[nH]c2ccccc12`: the growth was 49%.

Regarding `COc1cc(NCCCCN=C(N)NC(N)=NC(C)C)c2ncccc2c1`, the growth was 75.3%.

On to `NC(=S)N/N=C/c1cc(-c2cccc(N)c2)ccn1`, for which the growth is 5.98% (active).

With `Oc1cc(O)c2c(=S)cc(-c3ccc(Cl)cc3)oc2c1`, the growth was 46.4%.

For `COc1ccc(CCN2CC=Cn3c2nc2ccccc2c3=O)cc1`, the growth was 39.9%.

`CCN1CCN(Cc2ccc(NC(=O)Nc3nc4ccc(Oc5ccnc(C(=O)NC)c5)cc4s3)cc2C(F)(F)F)CC1`: the growth was -13% (active).

As for `COc1ccc(N(Cc2cc(OC)c(OC)c(OC)c2)C2OC(=O)c3ccccc32)cc1` (stereo not given), the growth is 28.1%.

As to `O=C(CO[N+](=O)[O-])Nc1ccc(C(=O)/C=C/c2ccc3c(c2)OCO3)cc1`, the growth was 112%.

As for `O=C(/C=C/c1ccc(Cl)cc1)c1ccc(O)c(CN2CCN(c3cc4c(cc3F)c(=O)c(C(=O)O)cn4C3CC3)CC2)c1`, the growth was 49.8%.

With `CC(C)c1c(C(=O)Nc2ccccc2)c(-c2ccccc2)c(-c2ccc(F)cc2)n1CC[C@@H]1CC=CC(=O)O1`, the growth is 12.4%.

In the case of `Cc1ccc2cnc(N)c(C#Cc3cncc(C(=O)Nc4ccc(CN5CCN(C)CC5)c(C(F)(F)F)c4)c3)c2c1`, the growth is -85.2% (active).

Regarding `CC(C)Oc1nc2c(c(=O)n(C)c(=O)n2C)n1C`, the growth was 92.5%.

As to `CCOC(=O)/C=C/C(=O)[C@H](CC(C)C)NC(=O)[C@H](Cc1ccccc1)NC(=O)OCc1ccccc1`, the growth was 108%.
